# Measurements: PubChem BioAssay AID1565 (Sanford-Burnham Center for Chemical Genomics, 2009)
# About 3,200 (1.1%) of roughly 290,000 compounds were called active. This is one part of a sample in which actives are shown more often than they occur. Values without a mark were called inactive. Cut-off read from the data, not from the text of the source: active = inhibition above about 60%; inactive = the rest.
# Biological target: Phosphoethanolamine/phosphocholine phosphatase (Homo sapiens) (UniProt Q8TCT1)
# Experiment: PubChem AID 1565
# Details: recombinant PHOSPHO1, absorbance phosphatase assay; at 13.3 µM; stronger effect = higher value
# Chain of Phosphoethanolamine/phosphocholine phosphatase (Homo sapiens) (Q8TCT1 whole entry, looked up): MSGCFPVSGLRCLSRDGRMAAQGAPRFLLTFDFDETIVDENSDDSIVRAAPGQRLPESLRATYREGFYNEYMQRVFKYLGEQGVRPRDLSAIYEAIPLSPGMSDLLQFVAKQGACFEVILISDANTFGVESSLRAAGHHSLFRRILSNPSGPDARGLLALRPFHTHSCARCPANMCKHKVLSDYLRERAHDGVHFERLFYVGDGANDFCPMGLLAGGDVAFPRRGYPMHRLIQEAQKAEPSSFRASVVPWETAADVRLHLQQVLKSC
row,Structure (SMILES),inhibition
1,O=C(NCc1ccc(Cl)cc1)c1cc(=O)nc2sc(-c3ccccc3)nn12,19.7%
2,COC(=O)c1ccc(/C=C2/C(=O)Oc3ccccc32)cc1,32.5%
3,COc1cc(C(=S)N2CCOCC2)ccc1O,3.5%
4,COc1ccc2cc(C(=O)C3CCCN(C(=O)c4sc(C)nc4C)C3)ccc2c1 (stereo not drawn),22.6%
5,CSCC[C@H](NC(=O)N1CCn2c1nc1ccccc12)C(=O)NC1CCCCC1,35.5%
6,Cc1ccccc1Cn1c2ccccc2c2cnn(CC(=O)NCc3ccco3)c(=O)c21,60.8% (active)
7,O=C(CSc1nnc(-c2c[nH]c3ccccc23)n1-c1ccc(F)cc1)NCc1ccco1,9.8%
8,O=C(C1CC1)N1N=C(c2ccc(Br)cc2)CC1(O)C(F)(F)F (stereo not drawn),15.6%
9,C=CCn1c(SCc2ccc(Cl)c(Cl)c2)nnc1C(CO)NC(=O)c1ccc(OC)cc1 (stereo not drawn),-16.9%
10,Cc1ccc(OCC(=O)N/N=C\c2ccco2)c(C)c1,61.1% (active)
11,CC(C)C[C@H](NC(=O)N1CC(=O)Nc2ccccc21)C(=O)N[C@H](Cc1ccccc1)C(=O)O,33.8%
12,O=C(CC(c1ccccc1)c1ccccc1)NCC(O)c1ccc([N+](=O)[O-])cc1 (stereo not drawn),12%
13,CN(C(=O)CC1C(=O)NCCN1Cc1ccc2ccccc2c1)C1CCOCC1 (stereo not drawn),9%
14,CC(=O)c1cc(C#N)c(SCC(=O)C(C)(C)C)nc1C,75.8% (active)
15,O=C(CNc1cccc(S(=O)(=O)N2CCCCC2)c1)Nc1ccccc1F,42.8%
16,CCCCSc1nnc2c(n1)OC=Nc1ccccc1-2,60.8% (active)
17,CC1CCC(NC(=O)CN(C)S(=O)(=O)c2ccc3c(c2)c(=O)n(C)c(=O)n3C)CC1 (stereo not drawn),58.3%
18,COc1ccc(N(CC(=O)N2CCOCC2)S(=O)(=O)c2ccccc2)cc1Cl,12.6%
19,COc1ccc(CCNC(=O)C2CCCN2C(=O)Nc2ccccc2)cc1OC (stereo not drawn),23.5%
20,COc1ccc(C(=O)NCCn2nc(C)cc2C)cc1OC1CCN(C(C)=O)CC1,19.2%
21,Cn1c(CNC(=O)c2ccccc2F)nnc1SCc1ccc(F)cc1,15.9%
22,CCCc1ccc(OCC(=O)NNC(=S)NC(=O)c2ccco2)cc1,96.9% (active)
23,COc1ccc(-n2c(C)cc(C(=O)CSc3nnc(-c4cccs4)o3)c2C)cc1,85.5% (active)
24,COc1ccc(OC)c(NC(=O)CN(C)CCOc2ccc(Br)cc2)c1,-11.8%

row,Structure (SMILES),inhibition
1,Cc1occc1C(=O)N/N=C/c1ccc(-c2cccc([N+](=O)[O-])c2)o1,40.3%
2,CCCNC(=O)NC(=O)COC(=O)CC(NC(N)=O)c1ccc(Cl)cc1 (stereo not drawn),-17.2%
3,CCn1cc(/C=C(\NC(=O)c2cc(OC)c(OC)c(OC)c2)C(=O)N2CCN(C)CC2)c2ccccc21,49.6%
4,O=C(Nc1ccncc1)c1ccc([N+](=O)[O-])cc1Cl,15.6%
5,COc1ccc(CN(C)C(=O)c2cc(-c3ccc(C)cc3C)nc3ccccc23)c(OC)c1OC,31.9%
6,Cn1ccnc1SCC(=O)Nc1ccc2c(c1)OCCO2,19.8%
7,C=CCn1c(-c2ccc3[nH]c(C)c(C)c3c2)n[nH]c1=S,98.8% (active)
8,OCCN1CCN(C(=S)c2ccc(-c3ccccc3)cc2)CC1,71.4% (active)
9,O=C(C1CCCN(S(=O)(=O)c2ccc([N+](=O)[O-])cc2)C1)N1CCCCC1 (stereo not drawn),52.6%
10,COc1ccc(C(=O)NNC(=S)NC(=O)c2ccccc2)cc1,19.1%
11,O=C(CCc1nnc2ccc(NCc3ccco3)nn12)Nc1cc(F)ccc1F,19.9%
12,CCOC(=O)CNC(=O)CSc1nnc(-c2cccc(OC)c2)n1CC,47.2%
13,Cc1ccc(C(=O)N(CC(=O)NC2CCCC2)c2ccc(F)cc2)s1,40.5%
14,CCc1ccc(OCC2c3cc(OC)c(OC)cc3CCN2C(C)=O)cc1 (stereo not drawn),42%
15,Brc1ccc(-c2nnc(-c3ccccc3)o2)o1,-10.5%
16,O=C(N/N=C/c1cccc(OCc2ccccc2)c1)c1ccc(Br)o1,41.4%
17,COc1ccc(C2/C(=C(/O)c3ccccc3)C(=O)C(=O)N2C)c(OC)c1 (stereo not drawn),-2.4%
18,CC1(C)NC(=O)N(CC(=O)Nc2cc(C(F)(F)F)cc(C(F)(F)F)c2)C1=O,24%
19,N#Cc1ccccc1S(=O)(=O)N1CCN(C(=O)c2cc(-c3ccccc3)nn2-c2ccccc2)CC1,14.5%
20,O=C(c1ccccc1)N1CCC(CC2CC(c3ccc(Cl)cc3)=NO2)(C(=O)NCC2CCCCC2)CC1 (stereo not drawn),-1.7%
21,COC(=O)c1ccc(NC(=O)CSc2nc(N)c(NC(=O)c3ccc(Br)o3)c(=O)[nH]2)cc1,42.8%
22,C=CCN1CN(S(=O)(=O)c2ccc(OC)cc2)c2nc3ccccc3nc21,4.7%
23,COc1ccccc1C(=O)OCC(=O)NCCNC(=O)COC(=O)c1ccccc1OC,70.6% (active)
24,COc1cc2[nH]c(=S)n(Cc3ccc(F)cc3)c(=O)c2cc1OC,-42.1%

row,Structure (SMILES),inhibition
1,Cc1cc(C)nc(NC(=O)C(C)N2C(=O)c3ccccc3C2=O)n1 (stereo not drawn),-12.8%
2,O=C(NNC(=S)NC(=O)c1cn(-c2ccccc2)nc1-c1ccccc1)c1ccncc1,80.9% (active)
3,CCOC(=O)c1ccc(NC(=O)CSc2nnc(COc3ccccc3OC)n2C)cc1,6.3%
4,Nc1ccc(-c2nnc(-c3ccc(-c4ccccc4)cc3)o2)cc1,71.5% (active)
5,O=C(COc1ccc(Cl)cc1Cl)N/N=C/c1ccccn1,61% (active)
6,CCc1ccc(-c2cc3c(=O)n(CC(=O)NCCCN4CCN(Cc5ccccc5)CC4)nc(C)n3n2)cc1,26.1%
7,Cn1c(Cn2nnc3ccccc32)nnc1SCC(=O)c1ccccc1F,68.8% (active)
8,CC(=O)OCc1cc2cc(C)ccc2[nH]c1=O,-4.1%
9,CC(=O)c1ccc(N2Cc3ccccc3C2)cc1,29.1%
10,O=C1C(=O)N(CCN2CCOCC2)C(c2cccc(Cl)c2)/C1=C(/O)c1ccc2c(c1)OCO2 (stereo not drawn),24%
11,Oc1ccccc1-c1cc(-c2ccc(Cl)cc2)n[nH]1,19.7%
12,COc1ccc(CCNC(=O)CN(C)S(=O)(=O)c2ccc3nc(C)sc3c2)cc1OC,3.8%
13,CCOc1ccc(OCCSc2nc3ccccc3n2CC(=O)O)cc1,13.8%
14,COC(=O)C1=C(C)NC(=O)/C1=C/c1ccc(CNS(=O)(=O)c2ccc(C)cc2)o1,41.2%
15,Cc1ccc(C2Nc3cccc4cccc(c34)N2)cc1,13.8%
16,Cc1ccc(C(=O)c2c(NC(=O)c3ccncc3)sc3c2CCCC3)cc1,9.7%
17,Cc1nn(C)c(C)c1C(C)NC(=O)c1ccc(OC2CCN(Cc3ccccn3)CC2)cc1 (stereo not drawn),18.5%
18,CCCCC(=O)Nc1nc(C)c(-c2csc(Nc3ccc(Cl)cc3)n2)s1,28.7%
19,CCOC(=O)c1cc(S(=O)(=O)NCCc2ccc(OC)c(OC)c2)cn1C,69.7% (active)
20,N=c1c2c3c(sc2ncn1N)CCCC3,24.8%
21,Nc1ccc(C(=O)Nc2ccccc2N)cc1,8.3%
22,Cc1ccc(S(=O)Cc2ccc(C(=O)N3CCN(C4CCCCC4)CC3)o2)cc1 (stereo not drawn),26.1%
23,CN(C)S(=O)(=O)c1ccc(C(=O)NCC(C)(C)N2CCOCC2)cc1,34.7%
24,O=C(NNS(=O)(=O)c1ccc([N+](=O)[O-])cc1)C1CCCCC1,61% (active)

row,Structure (SMILES),inhibition
1,CCOC(=O)C1(CCOC)CCN(Cc2cc3ccccc3s2)CC1,3.1%
2,COc1cc(CC(=O)NCc2cccs2)cc(OC)c1OC,1%
3,COc1ccc2[nH]c(=O)c(-c3noc(-c4ccc(F)cc4)n3)cc2c1,80.2% (active)
4,Cc1cccc(NC(=O)c2sc3nc(N4CCOCC4)c4c(c3c2N)CCCC4)c1,21.8%
5,Cn1cc(CN2CCCC(CO)C2)c(-c2ccc(Oc3ccccc3)cc2)n1 (stereo not drawn),39.5%
6,O=C(CSCc1cccs1)N1CCCC1,31%
7,Cc1ccc(S(=O)(=O)N/N=C\c2cc3c(cc2[N+](=O)[O-])OCO3)cc1,-27.6%
8,Oc1ccc(Br)cc1/C=N/Nc1ccccn1,22.9%
9,COc1ccc(NC(=O)CSc2nnc(-c3cccs3)n2Cc2ccco2)cc1OC,19.4%
10,CCOC(=O)c1ccc(Nc2cc(C)nc3nc(C)nn23)cc1,-1.2%
11,Cc1ccc(C(=O)Nc2nnc(C3=COCCO3)o2)cc1C,-32.7%
12,COc1cccc2cc(C(=O)NCc3ccc(C)cc3)c(=N)oc12,37.7%
13,CCOC(=O)C1=C(C)Nc2sc(C(=O)c3ccc(Br)cc3)c(N)c2C1c1ccc(C(=O)OC)cc1 (stereo not drawn),38.2%
14,Cc1ccc(NC(=O)CSc2nnc(-c3cnccn3)n2Cc2ccco2)cc1C,-3.2%
15,CC(NC(=O)c1ccccc1C(=O)O)c1ccc(-n2ccnc2)cc1 (stereo not drawn),8.3%
16,O=C(NNC(=S)Nc1ccc(F)cc1)[C@H]1C[C@@H]1c1ccccc1,76.8% (active)
17,Cc1ccc2[nH]c(=O)c(CC(=O)O)c(-c3ccccc3)c2c1,7.8%
18,CCOC(=O)c1c(C)n(C)c2ccc(OC)c(NS(=O)(=O)CC)c12,-2.4%
19,O=c1c(-c2ccccc2Cl)c[nH]n1-c1ccccc1,31.3%
20,CC1CCCC(NC(=O)CSc2nccn2C)C1C (stereo not drawn),92.3% (active)
21,C(=C\c1ccccc1)/CSc1nnc(-c2cccnc2)n1Cc1ccco1,70.5% (active)
